# From PubChem
# mHTT CaM bind – mHTT-calmodulin interaction abrogation. P42858. AlphaScreen His-mHTT/GST-CaM binding, luminescence. inhibition, % at 15 µM. 3.6% of 190,000 active. AID 1671202
# Pf apPOL inh – Pf-apPOL DNA polymerase inhibition; Recombinant Pf-apPOL, molecular beacon fluorescence, 1.5 h; inhibition, % at 10 µM; 0.25% of 210,000 active; AID 1794808
# A number is an active result; 0 = inactive; - = not tested or not shown; + = active, no number; ! = not active in a repeat. Only a selection was taken, and hits are over-represented in it overall. Rule as the data show it: active = inhibition above about 50%; inactive = the rest.
SMILES,mHTT CaM bind,Pf apPOL inh
COc1ccc(NC(=O)c2cc(OC)c(OC)c(OC)c2)c([N+](=O)[O-])c1,0,0
O=C(Nc1ccc2nc(-c3ccco3)c(-c3ccco3)nc2c1)N1CCN(c2ccccn2)CC1,66.0,0
CC(Oc1ccc(Cl)cc1Cl)C(=O)Nc1ccncc1 (stereo unspecified),0,0
COc1ccc(-c2nc3cccnc3n2C2CCN(C(=O)Nc3cccc(C)c3)C2)cc1 (stereo unspecified),62,0
CCN(CC)S(=O)(=O)c1ccc(C(=O)Nc2nnc(-c3cccs3)o2)cc1,0,0
COc1ccc(-c2nc3cccnc3n2C2CCN(C(=O)c3cc(F)cc(F)c3)C2)cc1 (stereo unspecified),53,0
CCCN1CCN(c2ncc3c(n2)CCN(Cc2cccc(C)c2)C3)CC1,0,0
Cc1cc(O)c(CN(C)C)c2c1C(=O)C(=Cc1ccncc1)O2,0,0
Cc1cc(NS(=O)(=O)c2cc(C(=O)O)ccc2F)n[nH]1,78.0,0
O=C1c2ccccc2NC(c2ccc(Cl)cc2)N1Cc1ccccc1 (stereo unspecified),0,0
COc1cc(/C=C2\C(=O)ON=C2C)ccc1OCc1ccccc1Cl,0,0
COc1cc(OC)c2c(-c3ccccc3)cc(=O)oc2c1C(CCN1CCOCC1)c1ccc2c(c1)OCO2 (stereo unspecified),84,0
CCCC(=O)Nc1ccc(C)cc1[N+](=O)[O-],0,0
CC(C)NC(=O)Cn1cccc1-c1nc(-c2ccccc2)cs1,0,0
COc1cc(C2C(C#N)=C(N)Oc3n[nH]c(-c4cccs4)c32)cc(OC)c1O (stereo unspecified),0,0
CCn1cc2c(c1-c1ccc(OC)cc1)c(=O)n(C)c(=O)n2C,0,54
CC1CCCN(C(=O)c2cc3c(n2C)CCN(Cc2ccccc2)C3)C1 (stereo unspecified),69,0
Clc1ccc(OC2=C(c3ccccc3)N3CCN=C3S2)cc1,60.0,0
Cc1cc2c(cc1C)NC(CC(=O)Nc1ccccc1OC(F)F)C(=O)N2 (stereo unspecified),50.0!,0
COc1cccc2c1OC1(CCCCC1)N1N=C(c3ccco3)CC21 (stereo unspecified),0,0
Cc1cc(C)nc(NC(=O)c2ccc([N+](=O)[O-])c(C)c2)c1,0,0
CC(C)CC(=O)N1CCc2c(c(C(=O)NCc3ccc(F)cc3)nn2C)C1,59.0,0
Cc1ccc(Nc2ccc(NC(=O)c3snnc3C)cc2)nn1,100,0
COCCCNC(=O)c1ccc2nc(-c3cccs3)c(-c3cccs3)nc2c1,0,0
Cc1cccc2oc(-c3cc(N=Cc4ccc([N+](=O)[O-])cc4)ccc3O)nc12,0,59
SMILES,mHTT CaM bind,Pf apPOL inh
COC(=O)c1ccc(-c2csc(NC(=O)Nc3ccc4c(c3)OCO4)n2)cc1,0,0
CC1=NN(c2ccc(Cl)cc2)C(=O)C1,68.4,0
COc1ccc(NC(=O)CN(c2ccc(Cl)cc2C)S(C)(=O)=O)c(OC)c1,0,0
CCCn1c(N2CCCC(C(=O)NC3CC3)C2)nc2ccccc21 (stereo unspecified),0,0
C=CCc1ccc(OCC(O)CN2CCN(c3ccccc3)CC2)c(OC)c1 (stereo unspecified),0,0
O=C1NN(c2ccccc2)C(=O)C2C(c3ccccc3)C=CC(c3ccccc3)C12 (stereo unspecified),0,0
CC(=O)NC(c1ccc(Cl)cc1Cl)c1cc(Cl)c2cccnc2c1O (stereo unspecified),100.0,0
Nc1c(Cl)cc(Cl)cc1[N+](=O)[O-],0,0
Cc1cccc(NC(=O)Cc2nc(-c3ccccc3)n[nH]2)c1,0,0
COc1ccccc1CC(=O)Nc1cc(C)ccn1,0,0
O=C(Nc1cc(F)ccc1F)C1CCN(c2ncnc3c2nc2n3CCCCC2)CC1,0,0
Cc1ccccc1NC(=O)CSc1ncccn1,0,0
COc1ccc(/C=C(\C#N)c2nc(-c3ccc(OC)c(OC)c3)cs2)cc1O,0,0
CC1=CC(=O)C(C(C)C)=C/C1=N\Oc1c([N+](=O)[O-])cc(Cl)cc1[N+](=O)[O-],+,0
COc1cccc(C2CC(=O)Nc3n[nH]c(-c4ccccc4)c32)c1 (stereo unspecified),0,0
COCCNC(=O)Nc1ccccc1NC(=O)c1ccccc1F,0,0
Cc1ccccc1C(=O)N1CCN(c2cc(Cl)ccc2C)C(=O)C1C (stereo unspecified),0,0
COc1ccccc1NC(=O)CC1COc2ccccc2NC1=O (stereo unspecified),0,0
Cc1ccc2nc(NC(=O)CSc3ccc(-c4ccco4)nn3)sc2c1,85,74
CSc1nc2c(c(Nc3ccc(N(C)C)cc3)n1)CCC2,57.2,0
COc1ccc(C2SCCN2C(=O)c2ccccc2C(=O)O)cc1Br (stereo unspecified),0,0
CC(=O)N1CCC2(CC1)N=C(c1ccccc1O)CC(c1ccc(C)cc1C)N2 (stereo unspecified),58,0
CSC(=S)N(C)NC(=O)Nc1cccc(C(F)(F)F)c1,-,0
O=C(COc1ccc(Cl)cc1)N1CCC2(CC1)Nc1ccccc1-n1cccc12,93,0
O=c1oc(-c2cccc(Oc3ccc([N+](=O)[O-])cc3)c2)nc2ccccc12,0,0
SMILES,mHTT CaM bind,Pf apPOL inh
COCCN=C1Nc2ccccc2NC12CCCN(C(=O)Nc1ccc(OC)cc1)C2 (stereo unspecified),99.8,0
Cc1nc(C(F)(F)F)ccc1NC(=O)C(F)(F)Sc1ccccc1,-,0
CC1=CC(=O)C(C(C)C)=C/C1=N\OC(=O)c1ccccc1C,0,0
O=S(=O)(Cc1ccccc1)Nc1nccs1,0,0
O=S(=O)(NN=Cc1cc(Cl)cc(Cl)c1O)c1cc(C(F)(F)F)cc(C(F)(F)F)c1,-,0
CCC(=O)N1CCc2c(c(C(=O)NCc3ccc(F)cc3)nn2C)C1,0,0
COc1cc([N+](=O)[O-])ccc1-c1ccc(C(=O)Nc2cccnc2)o1,61,0
CCCC(=O)Nc1ccc(NC(=O)c2cc(Br)ccc2Cl)cc1,0,0
O=C(CC1CCN(C(=O)c2ccccc2Cl)CC1)NCCc1c[nH]c2ccccc12,71,0
O=C(CC1COc2ccccc2NC1=O)Nc1cccc2ccccc12 (stereo unspecified),68.9,0
O=C(NCCc1nnc2ccc(SCc3ccccn3)nn12)c1ccccc1,0,0
COc1cccc(C(=O)Nc2ccc(-c3nc4ncccc4o3)cc2)c1,0,0
COc1ccc(NC(=O)CC(C)C)cc1N1CCCC1=O,0,0
COc1ccc(C(=O)CC2(O)C(=O)Nc3ccc(C)cc32)cc1 (stereo unspecified),0,0
O=C(c1cccc(Br)c1)N1CCC(c2cnn(-c3ccccc3)c2)CC1,0,0
CNc1ncnc2c1C(c1ccc([N+](=O)[O-])cc1)c1c(NC)ncnc1O2,52,0
CCOc1ccc(CN2CCc3nc(Nc4ccc5c(c4)OCO5)ncc3C2)cc1OCC,0,0
O=[N+]([O-])c1cccc(NS(=O)(=O)c2cc(Cl)ccc2Cl)c1,0,0
O=C1CC(c2ccccc2)CC2=C1C(c1cccc(F)c1)Nc1ccccc1N2 (stereo unspecified),0,0
c1coc(C2=Nc3ccccc3SC(c3ccc4c(c3)OCO4)C2)c1 (stereo unspecified),51.0,0
CCOC(=O)CNC(=O)C1CCCc2c1[nH]c1ccc(Cl)cc21 (stereo unspecified),100,0
